Results taken from PubChem BioAssay AID1159580 (chemical genetic matrix, 2015).
Values joined by “and” are separate entries in the source; they are usually repeats but may differ in a detail not shown here. Identical values can stand only once. About 2,000 (36%) of roughly 5,500 compounds were called active. Not shown: some 18% with an inconclusive outcome. No stated cut-off is given here; in the data, active means normalized growth mostly below about 0.91 (no sharp cut-off); inconclusive means no clear call, values can overlap the other calls; inactive means mostly above about 0.92. The list shows a part of the results.

Experiment: chemical genetic growth profiling, strain panel (AID 1159580);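 further: tested at 20 µM; growth read once vehicle control cultures reached saturation at 30 °C; 1 = growth at the plate median or of vehicle wells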
Conditions: growth OD

Measured: normalized growth

O=C(O)Cc1cc(I)c(Oc2cc(I)c(O)c(I)c2)c(I)c1
active: S. cerevisiae deletion strains, locus YHR079C, strain IRE1, stronger effect = lower value 0.762 | S. cerevisiae deletion strains, locus YKL068W, stronger effect = lower value 0.917 | S. cerevisiae deletion strains, locus YKL085W, strain MDH1 (second series), stronger effect = lower value 0.924 | S. cerevisiae deletion strains, locus YKL085W, strain MDH1, stronger effect = lower value 0.924 | S. cerevisiae deletion strains, locus YLR113W, strain HOG1, stronger effect = lower value 0.418 | S. cerevisiae deletion strains, locus YOR231W, strain MKK1, stronger effect = lower value 0.67 | S. cerevisiae deletion strains, locus YPL256C, strain CLN2, stronger effect = lower value 0.679 | S. cerevisiae deletion strains, locus YPR163C, strain tif3, stronger effect = lower value 0.719
inactive: S. cerevisiae deletion strains, locus YAL013W, strain DEP1, stronger effect = lower value 0.948 | S. cerevisiae deletion strains, locus YBR021W, strain FUR4, stronger effect = lower value 1.03 | S. cerevisiae deletion strains, locus YBR229C, strain ROT2, stronger effect = lower value 0.936 | S. cerevisiae deletion strains, locus YCL029C, strain bik1, stronger effect = lower value 0.96 | S. cerevisiae deletion strains, locus YDL035C, strain GPR1, stronger effect = lower value 0.982 | S. cerevisiae deletion strains, locus YDL074C, strain BRE1, stronger effect = lower value 0.942 | S. cerevisiae deletion strains, locus YDL101C, strain DUN1, stronger effect = lower value 0.955 | S. cerevisiae deletion strains, locus YDL134C, strain PPH21, stronger effect = lower value 0.968 | S. cerevisiae deletion strains, locus YDL185W, strain tfp1, stronger effect = lower value 0.931 | S. cerevisiae deletion strains, locus YDL192W, strain arf1, stronger effect = lower value 0.957 | S. cerevisiae deletion strains, locus YDR101C, strain arx1, stronger effect = lower value 0.979 | S. cerevisiae deletion strains, locus YDR150W, strain NUM1, stronger effect = lower value 0.943 | S. cerevisiae deletion strains, locus YDR162C, strain NBP2, stronger effect = lower value 0.847 | S. cerevisiae deletion strains, locus YDR318W, strain mcm21, stronger effect = lower value 0.98 | S. cerevisiae deletion strains, locus YDR388W, stronger effect = lower value 0.955 | S. cerevisiae deletion strains, locus YDR502C, strain sam2, stronger effect = lower value 0.957 | S. cerevisiae deletion strains, locus YEL061C, strain CIN8, stronger effect = lower value 0.964 | S. cerevisiae deletion strains, locus YER110C, stronger effect = lower value 0.973 | S. cerevisiae deletion strains, locus YER155C, strain BEM2, stronger effect = lower value 0.97 | S. cerevisiae deletion strains, locus YER167W, strain BCK2, stronger effect = lower value 0.97 | S. cerevisiae deletion strains, locus YGL078C, strain dbp3, stronger effect = lower value 0.94 | S. cerevisiae deletion strains, locus YGL086W, strain mad1, stronger effect = lower value 0.982 | S. cerevisiae deletion strains, locus YGL248W, strain PDE1, stronger effect = lower value 0.965 | S. cerevisiae deletion strains, locus YGR078C, strain PAC10, stronger effect = lower value 0.958 | S. cerevisiae deletion strains, locus YGR135W, strain pre9, stronger effect = lower value 0.942 | S. cerevisiae deletion strains, locus YGR229C, strain SMI1, stronger effect = lower value 0.973 | S. cerevisiae deletion strains, locus YGR252W, strain gcn5, stronger effect = lower value 1.06 | S. cerevisiae deletion strains, locus YHR079C, strain IRE1 (second series), stronger effect = lower value 0.973 | S. cerevisiae deletion strains, locus YHR094C, strain hxt1, stronger effect = lower value 0.956 | S. cerevisiae deletion strains, locus YHR129C, strain ARP1, stronger effect = lower value 0.976 | S. cerevisiae deletion strains, locus YHR200W, strain rpn10, stronger effect = lower value 0.959 | S. cerevisiae deletion strains, locus YIL066C, strain RNR3, stronger effect = lower value 0.97 | S. cerevisiae deletion strains, locus YIL073C, strain SPO22, stronger effect = lower value 1.02 | S. cerevisiae deletion strains, locus YIL125W, strain kgd1, stronger effect = lower value 0.944 | S. cerevisiae deletion strains, locus YIR030C, strain dcg1, stronger effect = lower value 0.939 | S. cerevisiae deletion strains, locus YJL095W, strain BCK1, stronger effect = lower value 0.924 and 0.892 | S. cerevisiae deletion strains, locus YJL134W, strain LCB3, stronger effect = lower value 0.954 | S. cerevisiae deletion strains, locus YJL168C, strain set2, stronger effect = lower value 0.942 | S. cerevisiae deletion strains, locus YJL187C, strain SWE1 (second series), stronger effect = lower value 0.949 | S. cerevisiae deletion strains, locus YJR043C, strain POL32, stronger effect = lower value 1.06 | S. cerevisiae deletion strains, locus YJR066W, strain TOR1, stronger effect = lower value 0.864 | S. cerevisiae deletion strains, locus YJR075W, strain HOC1, stronger effect = lower value 1 | S. cerevisiae deletion strains, locus YKL009W, strain mrt4, stronger effect = lower value 0.945 | S. cerevisiae deletion strains, locus YKL190W, strain CNB1, stronger effect = lower value 0.946 | S. cerevisiae deletion strains, locus YKR001C, strain vps1, stronger effect = lower value 0.931 | S. cerevisiae deletion strains, locus YLR039C, strain RIC1, stronger effect = lower value 0.817 | S. cerevisiae deletion strains, locus YLR058C, strain SHM2, stronger effect = lower value 0.959 | S. cerevisiae deletion strains, locus YLR102C, strain apc9, stronger effect = lower value 0.935 | S. cerevisiae deletion strains, locus YLR262C, strain YPT6, stronger effect = lower value 0.749 | S. cerevisiae deletion strains, locus YLR268W, strain sec22, stronger effect = lower value 0.963 | S. cerevisiae deletion strains, locus YLR330W, strain CHS5, stronger effect = lower value 0.967 | S. cerevisiae deletion strains, locus YLR342W, strain FKS1 (second series), stronger effect = lower value 1.02 | S. cerevisiae deletion strains, locus YLR371W, strain rom2, stronger effect = lower value 0.987 | S. cerevisiae deletion strains, locus YLR418C, strain cdc73, stronger effect = lower value 0.911 | S. cerevisiae deletion strains, locus YML016C, strain PPZ1, stronger effect = lower value 0.95 | S. cerevisiae deletion strains, locus YML032C, strain rad52, stronger effect = lower value 0.983 | S. cerevisiae deletion strains, locus YML124C, strain tub3, stronger effect = lower value 0.951 | S. cerevisiae deletion strains, locus YMR078C, strain ctf18, stronger effect = lower value 0.96 | S. cerevisiae deletion strains, locus YMR223W, strain ubp8, stronger effect = lower value 1.01 | S. cerevisiae deletion strains, locus YMR263W, strain SAP30, stronger effect = lower value 0.944 | S. cerevisiae deletion strains, locus YMR307W, strain GAS1, stronger effect = lower value 1.07 | S. cerevisiae deletion strains, locus YNL067W, strain RPL9B, stronger effect = lower value 0.969 | S. cerevisiae deletion strains, locus YNL128W, strain TEP1, stronger effect = lower value 0.952 | S. cerevisiae deletion strains, locus YNL153C, strain GIM3, stronger effect = lower value 0.951 | S. cerevisiae deletion strains, locus YNL183C, strain NPR1, stronger effect = lower value 0.829 | S. cerevisiae deletion strains, locus YNL233W, strain BNI4, stronger effect = lower value 0.968 | S. cerevisiae deletion strains, locus YNL250W, strain rad50, stronger effect = lower value 0.923 | S. cerevisiae deletion strains, locus YNL271C, strain bni1, stronger effect = lower value 0.942 | S. cerevisiae deletion strains, locus YNL298W, strain CLA4, stronger effect = lower value 0.952 | S. cerevisiae deletion strains, locus YNL307C, strain MCK1, stronger effect = lower value 0.982 | S. cerevisiae deletion strains, locus YNL322C, strain KRE1, stronger effect = lower value 0.962 | S. cerevisiae deletion strains, locus YNR052C, strain pop2, stronger effect = lower value 0.973 | S. cerevisiae deletion strains, locus YOL006C, strain TOP1, stronger effect = lower value 0.862 | S. cerevisiae deletion strains, locus YOL012C, strain htz1 0.639 | S. cerevisiae deletion strains, locus YOL147C, strain pex11, stronger effect = lower value 0.965 | S. cerevisiae deletion strains, locus YOR061W, strain CKA2, stronger effect = lower value 0.929 | S. cerevisiae deletion strains, locus YOR069W, strain VPS5, stronger effect = lower value 0.962 | S. cerevisiae deletion strains, locus YOR136W, strain idh2, stronger effect = lower value 0.997 | S. cerevisiae deletion strains, locus YOR144C, strain elg1, stronger effect = lower value 0.947 | S. cerevisiae deletion strains, locus YOR184W, strain ser1, stronger effect = lower value 1.03 | S. cerevisiae deletion strains, locus YOR316C, strain cot1, stronger effect = lower value 0.941 | S. cerevisiae deletion strains, locus YPL055C, strain LGE1, stronger effect = lower value 0.922 | S. cerevisiae deletion strains, locus YPL241C, strain CIN2, stronger effect = lower value 0.953 | S. cerevisiae deletion strains, locus YPR119W, strain clb2, stronger effect = lower value 0.95 | S. cerevisiae deletion strains, locus YPR141C, strain kar3, stronger effect = lower value 0.924 | S. cerevisiae deletion strains, locus YPR167C, strain met16, stronger effect = lower value 0.98 | S. cerevisiae deletion strains, strain wtn01, stronger effect = lower value 0.95 | S. cerevisiae strains, strain wild type, stronger effect = lower value 0.96
0.989 (inactive) and 0.84 (active): S. cerevisiae deletion strains, locus YHR030C, strain SLT2, stronger effect = lower value
